KAT2A inh = blocks human GCN5L2 histone acetyltransferase; Potency, µM (doses to about 58.9 µM), without a hit: top-dose activity change, negative = inhibition, most hits filed as inhibitors; 390,000 tested, 0.21% active; GCN5L2 HAT assay, ThioGlo1 CoA-SH fluorescence; Q92830; also: % is scaled to controls: 0 for no effect and ±100 for the full control effect
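Fluorescence readout, Ex340nm/Em540nm: ThioGlo1 (50uM final) reacts with free CoA thiol released as 20nM GCN5L2 acetylates H3(1-25) peptide (75uM) using acetyl-CoA (70uM). Compound and enzyme sat 15 min beforehand; 20 min room-temperature reaction.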
Mito fusion act = blocks mitochondrial division or promotes mitochondrial fusion. S. cerevisiae fusion-defective mutant growth rescue, CellTiterGlo 48 h. Potency, µM (doses to about 46.1 µM), for the others: at the highest dose growth rescue (activation), most hits filed as activators. 320,000 tested, 0.23% active; also: % of control where 0% means no effect; nearly all actives have a fitted effect of over 45% in size
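Luminescent cell viability in 1536-well qHTS format served as the measure of rescued growth in ts fusion-mutant S. cerevisiae cultured on non-fermentable YPEG for 48 hours at 37C.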
VDR inhibitor = inhibitors of human vitamin D receptor; 400,000 tested, 0.93% active; P11473; VDR-SRC2-3 peptide fluorescence polarization, 2 h; Potency, µM, without a hit: max response, negative = inhibition, most hits filed as inhibitors; AID 504847; also: % is scaled to controls: 0 for no effect and ±100 for the full control effect
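Signal is fluorescence polarization, reporting how far test compounds block the interaction of VDR with the SRC2-3 coregulator peptide after a 2 h room-temperature incubation.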
PKM2 act = increases activity of human pyruvate kinase M2; P14618; purified PKM2, Kinase-Glo ATP luminescence, activation; response scale: 0% is enzyme alone, no compound; Potency, µM (highest dose often 57.5 µM), inactives show at the highest dose activation, most hits filed as activators; 260,000 tested, 0.34% active; AID 1631; also: % is scaled to controls: 0 for no effect and ±100 for the full control effect; nearly all actives have a fitted effect of over 55% in size
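Purified hPK-M2 (>95%) run at intermediate activity with 0.1 mM ADP and 0.5 mM PEP in 50 mM imidazole pH 7.2, KCl, MgCl2; 1 h room temperature. ATP formed read by Kinase-Glo luminescence; normalized to uninhibited and no-enzyme controls.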
GLS inh = inhibitors of human glutaminase (GLS); O94925; Potency, µM (highest dose often 45.5 µM), without a hit: at the highest dose activity change, negative = inhibition, most hits filed as inhibitors; 410,000 tested, 0.21% active; AID 624170; GLS enzymatic activity, qHTS titration; also: % is scaled to controls: 0 for no effect and ±100 for the full control effect
Target sequence (O94925 whole entry, looked up): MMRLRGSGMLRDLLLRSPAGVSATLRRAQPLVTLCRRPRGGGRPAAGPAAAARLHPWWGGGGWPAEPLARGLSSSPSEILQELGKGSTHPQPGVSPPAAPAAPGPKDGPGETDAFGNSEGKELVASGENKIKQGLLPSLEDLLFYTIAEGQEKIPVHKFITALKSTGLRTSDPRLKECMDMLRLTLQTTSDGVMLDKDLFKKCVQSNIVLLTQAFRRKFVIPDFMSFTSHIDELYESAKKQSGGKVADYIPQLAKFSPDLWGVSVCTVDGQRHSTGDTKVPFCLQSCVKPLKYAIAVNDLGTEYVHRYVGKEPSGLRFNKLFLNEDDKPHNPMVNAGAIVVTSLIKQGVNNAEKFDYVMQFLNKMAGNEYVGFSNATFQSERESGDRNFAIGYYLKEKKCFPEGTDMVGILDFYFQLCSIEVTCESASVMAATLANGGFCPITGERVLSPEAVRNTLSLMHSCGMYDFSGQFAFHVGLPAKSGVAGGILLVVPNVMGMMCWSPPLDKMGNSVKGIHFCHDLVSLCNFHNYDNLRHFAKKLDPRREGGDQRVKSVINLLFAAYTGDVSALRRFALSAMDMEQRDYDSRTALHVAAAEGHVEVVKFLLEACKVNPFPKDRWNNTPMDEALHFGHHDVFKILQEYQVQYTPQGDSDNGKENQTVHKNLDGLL
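Glutamate formation by hKGA was monitored fluorometrically using coupled glutamate oxidase, HRP and Amplex Red. Substrate was added as 1 mM L-glutamine solution; incubation was 30 min at RT after an initial read.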
PLK1 PBD inh = inhibitors of human PLK1 polo-box domain binding | P53350 | Plk1 PBD binding of FITC phosphopeptide, fluorescence polarization | Potency, µM, without a hit: max response, negative = inhibition, hits mostly inhibitors | 360,000 tested, 2.8% active; also: series mostly up to about 57 µM; % is scaled to controls: 0 for no effect and ±100 for the full control effect; nearly all actives have a fitted effect of over 65% in size
Numbers without * were called inactive; u = inconclusive; x = no result given; [ ] = another dose, or the depositor's remark. Only some compounds are listed: those with a hit (about 3.4% of all), similar ones and a draw of the others. Calls follow the shape of the dose curve; as a rule, active = well fitted curve in the direction sought with a large enough effect; inconclusive = small, poorly fitted or top-dose-only effect, or another doubt; inactive = no such curve, though single readings can be large; an effect the other way counts as inactive or inconclusive. Potency is read from the fitted curve at half-maximal effect.

SMILES	KAT2A inh	Mito fusion act	VDR inhibitor	PKM2 act	GLS inh	PLK1 PBD inh
Cc1nc2ccc(NC3=NCCCCC3)cc2s1	-5.8%	-3.8%	u	-6.6%	3.0%	29.9µM*
O[C@@H]1CN(Cc2cccs2)[C@@H](c2ccccc2)C[C@H]1n1cc(-c2ccc(F)cc2)nn1	x	x	x	x	2.2%	-18.6%
O=C1CNc2ccc(C(=O)N3CCN(c4ccccn4)CC3)cc2N1	-5.3%	18.8%	-27.7%	x	5.0%	23.8µM*
CCOc1ccc(C(=O)OC(C)CN2CCN(C)CC2)cc1 (stereo not drawn)	-3.2%	-10.1%	-15.3%	x	17.0%	-4.3%
NS(=O)(=O)c1cccc2c1c([N+](=O)[O-])cc1[nH]c(=O)c(=O)[nH]c12	u	x	-26.2%	x	x	x
O=S(=O)(Cc1nnnn1-c1ccccc1)c1ccc(Cl)cc1	-12.9%	1.0%	-16.8%	1.2%	10.9%	1.7%
COc1cc(C(=O)NC2CCN(CC(=O)Nc3cccc(C)c3C)CC2)cc(OC)c1OC	9.7%	0.8%	-20.4%	-9.1%	-2.3%	26.7µM*
COc1cccc(OCC(=O)N(C)Cc2nc(-c3cccc(C)c3)no2)c1	-7.3%	9.1%	-6.1%	4.7%	-13.7%	-9.5%
CC(Oc1ccc2c(c1)oc(=O)c1ccccc12)C(=O)NC(Cc1c[nH]c2ccc(O)cc12)C(=O)O (stereo not drawn)	-9.2%	1.5%	-27.4%	2.9%	-28.8%	1.5%
COC(=O)c1ccc(OCc2nn[nH]n2)cc1	-0.8%	1.0%	-1.3%	-6.2%	1.6%	-4.7%
CN(C)c1ccc(NC(=S)c2ccc3ccccc3n2)cc1	u	-16.7%	u	-0.6%[0.46 µM]	-23.7%	1.06µM*
COc1ccccc1CNS(=O)(=O)c1c(C)nc2sc(C)cn2c1=O	-2.5%	x	22.5%	x	-12.9%	x
O=C(NNc1cccc(Cl)n1)Nc1ccc(Cl)cc1	-9.4%	4.8%	-11.7%	-0.2%	-12.8%	-14.9%
O=C(O)C/C(=C\c1cc2c(cc1Br)OCO2)c1nc2ccccc2s1	-9.2%	14.8%	-13.0%	3.7%	0.5%	23.8µM*
Cc1ccc(S(=O)(=O)NCC(=O)N2CCC(C)CC2)cc1	-0.2%	-1.4%	-25.0%	-10.6%	8.5%	29.9µM*
CCCCN(Cc1ccco1)S(=O)(=O)c1ccc(-c2ccc(=O)[nH]n2)s1	-15.4%	0.7%	-15.7%	x	4.8%	23.8µM*
Cc1nn(CCC(=O)N2CCN(S(=O)(=O)c3ccccc3)CC2)c(C)c1C	-4.1%	4.7%	-1.6%	11.2µM*	-7.7%	6.3%
Cc1ccc(SCc2[nH]nc3c2C(c2ccco2)C(C#N)=C(N)O3)cc1 (stereo not drawn)	-15.7%	-2.6%	-90.7%	10.2%	0.0%	9.47µM*
CCOC(=O)CSC1=C(C#N)C(=O)NC(c2ccc(OC)c(OC)c2)S1 (stereo not drawn)	u	-2.7%	u	-6.3%	12.8%	11.9µM*
CCCOC(=O)C1=C(C)NC(=O)NC1c1ccc(Br)s1 (stereo not drawn)	-12.5%	3.5%	-6.7%	-3.5%	-2.8%	23.8µM*
O=C(Cn1ncc2c3ccccc3n(Cc3ccccc3F)c2c1=O)NCCc1ccc(Cl)cc1	-6.1%	x	6.1%	x	2.4%	x
COc1ccc(C2/C=C\CN(Cc3ccccc3)C(C)C(=O)N2Cc2ccc(F)cc2)cc1 (stereo not drawn)	x	x	-10.1%	x	x	x
COc1ccc(OC)c(CCNC(=O)Cn2sc3nc(C)cc(C)c3c2=O)c1	u	-4.8%	x	-6.9%	x	x
c1ccc(Cc2nnc3sc(C4COc5ccccc5O4)nn23)cc1 (stereo not drawn)	-3.7%	15.4%	u	-3.8%	-0.7%	15µM*
CCNC(=O)CN(C1CCCCC1)S(C)(=O)=O	0.9%	-3.3%	13.0%	1.6%	3.0%	2.5%
